Where “and” joins values, the source holds several entries; their conditions need not be identical. Equal values may be shown once. This is part of a sample that, as a whole, favours compounds with a hit. Of some 83,000 tested, about 20% had one in any assay.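 96-well plates, one dose, 48 hours. Percent growth reported; active if below 10.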 Calls of active or inactive are those of the source.
system: MOLT-4 leukemia; experiment: NCI-60 one-dose screen, 48 h (100 = growth as untreated, 0 = no growth, -100 = all killed); conditions: 10 µM unless noted
Description: Growth inhibition of the MOLT-4 human tumor cell line is measured as a screen for anti-cancer activity. Cells are grown in 96 well plates and exposed to the test compound for 48 hours. Compounds are tested at a single concentration, which is 10^-5 M for most compounds. The reported endpoint is percent growth (GI% or GIPRCNT), where numbers from 0 - 100% represent growth inhibition, and numbers from -100% - 0 represent cell death. For example, a value of 40 represents 60% growth inhibition. A value of 0 means no net growth occurred over the course of the experiment. A value of -40 indicates 40% of cells at the beginning of the experiment died by the end of the experiment. A value of -100 means all cells are dead at the end of the experiment.
NCI-60 Human Tumor Cell Lines Screen was performed using the standard one-dose NCI protocol, which is described in more detail at https://dtp.cancer.gov/discovery_development/nci-60/default.htm.
Compounds with GIPRCNT values below 10 were considered active. Activity score was based on GIPRCNT using the following formula: […]
Score is 0 for GIPRCNT values of 100 or above, 50 for GIPRCNT values of 0, and 100 for GIPRCNT values of -100.

| Structure (SMILES) | growth |
| --- | --- |
| Oc1ccc(-c2nc3ccc(/C(=N\N=C\c4ccc(Cl)cc4)c4ccccc4)cc3[nH]2)cc1 | 57% (inactive) |
| C/C=C/CC(C)C(O)[C@H](NC(=O)[C@@H]1CCCN1C(=O)[C@](C)(CC)NC(=O)CCCCCCCCC)C(=O)N[C@@](C)(CC)C(=O)N[C@@H](CCC(N)=O)C(=O)N[C@H](CCC(N)=O)C(=O)NC(C)(C)C(=O)NC(C)(C)C(=O)N[C@@H](CCC(N)=O)C(=O)N[C@H](CC(C)C)C(=O)N[C@H](CO)CC(C)C (stereo not given in full) | 49.5% (inactive) and -8.22% (active) |
| N#C/C(=C\c1cccc2c1OCO2)C(=O)Nc1sc2c(c1C#N)CCCC2 | 102% (inactive) |
| COc1ccc(OC)c(NC(=O)CCCCCCNC(=O)C(O)(O)C(F)(F)F)c1 | 20% (inactive) |
| Cc1ccc([C@H]2c3[nH]c4ccccc4c3C[C@H]3C(=O)N(CCCCCCC(=O)NO)CC(=O)N23)s1 | 12.5% (inactive) |
| COc1ccc2c(c1)c(-c1nc(N)nnc1-c1c[nH]c3ccccc13)cn2C | 25.5% (inactive) |
| O=C(/C=C/c1ccccc1Cl)Nc1ncc(Cc2cc(Cl)ccc2Cl)s1 | 24% (inactive) |
| C#CCn1cc(/C=N/Nc2nc(-c3ccc(Br)cc3)cs2)c2ccccc21 | 101% (inactive) |
| O=C(CCCCCCNC(=O)C(O)(O)C(F)(F)F)Nc1ccc(-c2ccccc2)cc1 | 14.1% (inactive) |
| O=C(COc1ccc(/C=C2\C(=O)Nc3ccc(F)cc32)cc1)Nc1ccccc1 | 99.2% (inactive) |
| Cc1cccc(N2CCN(C3=C(Cl)C(=O)c4ncccc4C3=O)CC2)c1 | 9.85% (active) |
| COc1ccc(C(C)=C(c2ccc(OCCN(C)C)cc2)c2ccc(OCCN(C)C)cc2)cc1 | -37.6% (active) |
| CCOC(=O)c1c(NC(=O)c2cccc(C(F)(F)F)c2)sc2c3c(ccc12)OCN(C)C3 | -48.5% (active) |
| O=C(Nc1ccc(Cl)c(C(F)(F)F)c1)Nc1ccc2oc(=O)ccc2c1 | 28.2% (inactive) |
| CC(C)NC(=O)c1cc(-c2ccc(NC(=O)Nc3ccc(F)cc3)cc2)nc2cccnc12 | 133% (inactive) |
| CCN(CC)S(=O)(=O)c1ccc(-c2nc(C(Cl)Cl)nc3cc(C)nn23)cc1 | 36.1% (inactive) |
| COc1ccc(OC)c(CCn2cncc2-c2c[nH]c3ccc(Cl)cc23)c1 | 25% (inactive) |
| C#Cc1cc(C(=O)Nc2ccc(CNCCN3CCOCC3)c(C(F)(F)F)c2)ccc1C | 81.6% (inactive) |
| Cc1cc(Br)ccc1-n1cc(C#N)c(N)c1C(=O)c1ccc(Br)cc1 | 108% (inactive) |
| CCc1cc2c(cc1Cl)nc1c(=O)[nH]c(=O)nc-1n2CCOCC(C)C | 64.1% (inactive) |

| Structure (SMILES) | growth |
| --- | --- |
| O=C(CCCCCCN1CC(=O)N2[C@@H](c3ccc(Cl)s3)c3[nH]c4ccccc4c3C[C@H]2C1=O)NO | 11.2% (inactive) |
| COc1cc(C(=O)c2cc(C(C)=O)c3c(C)cccn23)cc(OC)c1OC | 92.5% (inactive) |
| CC(Nc1c(C#N)cnc2ccc(-c3cncc(O)c3)cc12)c1ccccc1 (stereo not given) | 2.65% (active) |
| CCOC(=O)c1cccc(NC2=C(Cl)C(=O)c3nc(C)ccc3C2=O)c1 | 48.5% (inactive) |
| COc1ccc(-c2nc(C#N)c(N3CCC(S(=O)(=O)N4CCOCC4)CC3)o2)cc1 | 98.3% (inactive) |
| Cc1ccc(S(=O)(=O)NCCCNc2nccc(-c3[nH]c(-c4ccccc4)nc3-c3ccc(F)c(O)c3)n2)cc1 | 39.2% (inactive) |
| NS(=O)(=O)c1ccc(Nc2nc(Nc3ccccc3)nc(N3N=C(c4ccc(Cl)cc4)CC3c3ccc(Cl)cc3)n2)cc1 (stereo not given) | 17.3% (inactive) |
| Cc1ccc2c(n1)C(=O)C(Cl)=C(Nc1ccc(C(C)C)cc1)C2=O | 4.3% (active) |
| O=C(Nc1cc(C(F)(F)F)cc(C(F)(F)F)c1)Nc1ccc2oc(=O)ccc2c1 | 19.7% (inactive) |
| N#Cc1c(-c2cccs2)cc(-c2cnccn2)nc1SCC(=O)N/N=C/c1ccncc1 | 117% (inactive) |
| NC(=O)n1c(=O)n(-c2cccc(C(F)(F)F)c2)c(=O)c2cc(-c3ccc(F)cc3F)ccc21 | 0.274% (active) |
| Cn1cc(C2=C(c3coc4cc(Br)ccc34)C(=O)NC2=O)c2ccccc21 | 52.9% (inactive) |
| Cc1ccc2c(n1)C(=O)C(Cl)=C(Nc1cccc(C)c1C)C2=O | -10.3% (active) |
| COc1ccc(-c2cc(-c3ccc(N(C)C)cc3)n3c(n2)nc2ccccc23)cc1 | 13.8% (inactive) |
| Cc1ccc(-c2cc3nc(C(Cl)Cl)nc(-c4ccc(S(=O)(=O)N(C)C)cc4)n3n2)cc1 | 75.6% (inactive) |
| C=C(C)[C@@H]1CC[C@]2(C(=O)NC3CCCCC3)CC[C@]3(C)[C@H](CC[C@@H]4[C@@]5(C)CC[C@H](N)C(C)(C)[C@@H]5CC[C@]43C)[C@@H]12 | 64.5% (inactive) |
| Cc1ccsc1[C@H]1c2[nH]c3ccccc3c2C[C@H]2C(=O)N(CCCCCCC(=O)NO)CC(=O)N12 | 40% (inactive) |
| Cc1ccc(S(=O)(=O)c2nc(-c3ccc(F)cc3)oc2S(C)(=O)=O)cc1 | 2.92% (active) |
| C=C(C)[C@@H]1CC[C@]2(C(=O)O)CC[C@]3(C)[C@H](CC[C@@H]4[C@@]5(C)C/C(=C/c6ccccn6)C(=O)C(C)(C)[C@@H]5CC[C@]43C)[C@@H]12 | 29.4% (inactive) |
| N#CC1=C2NCCCNc3oc(nc3C#N)Cc3ccccc3CC(=N1)O2 | 84.1% (inactive) |

— PubChem BioAssay (NCI)
